According to PubChem BioAssay (NCI):
This is part of a sample that, as a whole, favours compounds with a hit. Of some 79,000 tested, about 15% had one in any assay. Values without a mark were called inactive. Calls of active or inactive are those of the source. No stated cut-off is given here; in the data, active means growth inhibition above about 70%; inactive means the rest.

Assay: NCI Yeast Anticancer Drug Screen. Data for the cln2 rad14 strain (AID 165);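 further: 0% = growth equal to vehicle treated cultures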
Details: S. cerevisiae cln2 rad14 strain, active compounds read high
Protocol: Growth inhibition of yeast strains with defined genetic alterations is measured as a screen for potential anti-cancer activity. Selected strains with alterations in DNA damage repair or cell cycle control were exposed to compounds and growth inhibition was measured relative to vehicle treated controls. The strain used in this assay is cln2 rad14

[1] = at 5.0 µM (retest, dose inferred, filed as 0.5)
[2] = at 50.0 µM (retest, dose inferred, filed as 5.0)

Structure (SMILES)	growth inhibition [1]	growth inhibition [2]	growth inhibition (at 50.0 µM)
COc1ccc(Cc2ccccc2C(=O)O)c2ccccc12	95% (active)	96% (active)	98.7% (active)
CCC(C)c1ccc(O)c(C(C)c2ccccc2)c1 (configuration not stated)	49%	101% (active)	90.3% (active)
O=NNc1ncccc1OCc1ccccc1	7%	9%	3.2%
N#[N+]c1c([O-])ccc2nc3ccccc3nc12	-52%	-65%	-1.5%
COC(=O)CCC(=O)N1C/C(=C\c2ccccc2)C(=O)/C(=C/c2ccccc2)C1	9%	19%	16.5%
COc1cccc2c1C(=O)c1c(O)c3c(c(O)c1C2=O)CC(O)(C(C)=O)CC3OC1OC(COC(C)=O)C(OC(C)=O)C(OC(C)=O)C1OC(C)=O (configuration not stated)	5%	8%	97.2% (active)
COC(=O)c1ccc(OCCC(=O)CCl)cc1	4%	31%	69.1%
CN1CCN=C1c1ccc(NC(=O)Nc2ccc(NC(=O)Nc3ccc(C4=NCCN4C)cc3)cc2)cc1	-10%	61%	50.8%
CC(C)CCOC(=O)c1ccc(O)cc1.[Zn+2]	2%	17%	37%
C=C(c1ccccc1)[P+](c1ccccc1)(c1ccccc1)c1ccccc1	97% (active)	99% (active)	99% (active)
CCc1cccc(C(C)C)c1N1C(=O)C(=O)C(c2nc3ccccc3s2)C(=O)C1=O	51%	51%	85% (active)
CN(C)c1ccc(C(c2ccc(N(C)C)cc2)c2cccc([N+](=O)[O-])c2)cc1	-8%	-33%	14.9%
CCc1nc(N)nc(N)c1-c1ccc(N(C)Cc2ccccc2)c([N+](=O)[O-])c1	31%	40%	4.05%
COc1ccc2ccccc2c1-c1c(O)ccc2ccccc12	-5%	72% (active)	93.3% (active)
